Assay results reported in PubChem BioAssay AID1508601 (ICCB-Longwood Screening Facility, Harvard Medical School, 2020).
“And” between values parts separate entries of the source, which are not always exact repeats. Identical values can stand only once. Among all 5,700 compounds or so, about 85 (1%) were called active. Rule as the data show it: active = p53-positive nuclei above about 36% (passing the limit was not always enough); inactive = the rest. The list comes from a sample in which actives are over-represented; it also holds similar structures and randomly drawn compounds. A structure can be active in one record and inactive in another.

Experiments:
[1] = nuclear p53 accumulation, HPV+ cells – imaging, p53-positive nuclei imaging, 24 h, 48 h (AID 1508601); conditions: 24/48 h
[2] = molecular target: Cellular tumor antigen p53 (Homo sapiens) (UniProt P04637); assay: as above; conditions: 24/48 h, stronger effect = higher value
Cellular tumor antigen p53 (Homo sapiens), sequence (P04637 whole entry, looked up): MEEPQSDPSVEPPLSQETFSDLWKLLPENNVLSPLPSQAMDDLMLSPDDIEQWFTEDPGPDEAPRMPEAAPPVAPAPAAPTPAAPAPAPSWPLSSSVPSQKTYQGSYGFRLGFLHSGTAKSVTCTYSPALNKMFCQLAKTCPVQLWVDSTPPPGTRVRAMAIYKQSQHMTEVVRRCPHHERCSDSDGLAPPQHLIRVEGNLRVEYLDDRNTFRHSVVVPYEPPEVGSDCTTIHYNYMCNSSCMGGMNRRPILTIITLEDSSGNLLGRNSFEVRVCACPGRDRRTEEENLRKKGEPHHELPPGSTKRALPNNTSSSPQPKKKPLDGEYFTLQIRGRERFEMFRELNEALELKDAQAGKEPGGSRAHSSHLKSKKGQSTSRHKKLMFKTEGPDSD

[3] = measured here: cell number at 24 h, concentration not given here
[4] = measured here: cell number at 48 h, concentration not given here
[5] = measured here: p53 positive nuclei at 24 h, concentration not given here
[6] = measured here: cell number at 24 h, Library stock concentration: 3.33 mM
[7] = measured here: cell number at 48 h, Library stock concentration: 3.33 mM
[8] = Library stock concentration: 3.33 mM
[9] = measured here: p53 positive nuclei at 24 h, Library stock concentration: 3.33 mM
[10] = measured here: cell number at 24 h, Library stock concentration: 80 uM
[11] = measured here: cell number at 24 h, Library stock concentration: 400 uM
[12] = measured here: cell number at 24 h, Library stock concentration: 2 mM
[13] = measured here: cell number at 24 h, Library stock concentration: 10 mM
[14] = measured here: cell number at 48 h, Library stock concentration: 80 uM
[15] = measured here: cell number at 48 h, Library stock concentration: 400 uM
[16] = measured here: cell number at 48 h, Library stock concentration: 2 mM
[17] = measured here: cell number at 48 h, Library stock concentration: 10 mM
[18] = Library stock concentration: 80 uM
[19] = Library stock concentration: 400 uM
[20] = Library stock concentration: 2 mM
[21] = Library stock concentration: 10 mM
[22] = measured here: p53 positive nuclei at 24 h, Library stock concentration: 80 uM
[23] = measured here: p53 positive nuclei at 24 h, Library stock concentration: 400 uM
[24] = measured here: p53 positive nuclei at 24 h, Library stock concentration: 2 mM
[25] = measured here: p53 positive nuclei at 24 h, Library stock concentration: 10 mM

In the case of CCCCC/C=C\C/C=C\C/C=C\C/C=C\CCCC(=O)N[C@H](C)COP(=O)(O)O, the nuclei count, normalised [1, 3] is reported as 107%, the nuclei count, normalised [1, 4] is reported as 103% and the p53-positive nuclei, normalised ([2]; concentration not given here) is reported as 0.124% (inactive). The p53-positive nuclei, normalised [2, 5] was -0.0345%.

For N#CC(OC1OC(COC2OC(CO)C(O)C(O)C2O)C(O)C(O)C1O)c1ccccc1 (configuration not stated), the nuclei count, normalised [1, 6] was 95.4%, the nuclei count, normalised [1, 7] was 89.1% and the p53-positive nuclei, normalised [2, 8] was 0.141% (inactive). It also gave a p53-positive nuclei, normalised [2, 9] of -0.0206%.

In the case of Cc1ccc(-n2nccn2)c(C(=O)N2CCN(c3nc4cc(Cl)ccc4o3)CCC2C)c1 (configuration not stated), the nuclei count, normalised [1, 6] is reported as 71.4%, the nuclei count, normalised [1, 7] is reported as 76.4% and the p53-positive nuclei, normalised [2, 8] is reported as 0.0905% (inactive). The p53-positive nuclei, normalised [2, 9] was -0.163%.

With c1cc(N2CCNCC2)c2cnccc2c1 the nuclei count, normalised [1, 3] was 95.9%, the nuclei count, normalised [1, 4] was 98.3% and the p53-positive nuclei, normalised ([2]; concentration not given here) was -0.118% (inactive). For the same molecule, the p53-positive nuclei, normalised [2, 5] was -0.041%.

For CN(C)C(=S)SSC(=S)N(C)C, the nuclei count, normalised [1, 3] was 35.4%, the nuclei count, normalised [1, 4] was 24.2% and the p53-positive nuclei, normalised ([2]; concentration not given here) was 90.3% (active). The p53-positive nuclei, normalised [2, 5] was 108%.

With Cc1sc2c(c1C)C(c1ccc(Cl)cc1)=NC(CC(=O)Nc1ccc(O)cc1)c1nnc(C)n1-2 (configuration not stated) the nuclei count, normalised [1, 10] was 110%, the nuclei count, normalised [1, 11] was 120% and the nuclei count, normalised [1, 12] was 113%. The nuclei count, normalised [1, 6] was 119%, the nuclei count, normalised [1, 13] was 114% and the nuclei count, normalised [1, 14] was 108%. It also gave a nuclei count, normalised [1, 15] of 119%, a nuclei count, normalised [1, 16] of 111% and a nuclei count, normalised [1, 7] of 117%. For the same molecule, the nuclei count, normalised [1, 17] was 109%, the p53-positive nuclei, normalised [2, 18] was 0.0544% (inactive) and the p53-positive nuclei, normalised [2, 19] was 0.0288% (inactive). For the same molecule, the p53-positive nuclei, normalised [2, 20] was 3.49% (inactive), the p53-positive nuclei, normalised [2, 8] was 3.67% (inactive) and the p53-positive nuclei, normalised [2, 21] was 9.67% (inactive). The p53-positive nuclei, normalised [2, 22] was 0.123%, the p53-positive nuclei, normalised [2, 23] was 0.712% and the p53-positive nuclei, normalised [2, 24] was 19.6%. It also gave a p53-positive nuclei, normalised [2, 9] of 10.4% and a p53-positive nuclei, normalised [2, 25] of 46.6%.

For Cc1sc2c(c1C)C(c1ccc(Cl)cc1)=NC(CC(=O)OC(C)(C)C)c1nnc(C)n1-2 (configuration not stated), the nuclei count, normalised [1, 10] was 101% and 128% and 116%, the nuclei count, normalised [1, 11] was 109% and 128% and 117% and the nuclei count, normalised [1, 12] was 107% and 132% and 120%. For the same molecule, the nuclei count, normalised [1, 6] was 128%, the nuclei count, normalised [1, 13] was 99.7% and 123% and 119% and the nuclei count, normalised [1, 14] was 95.3% and 134% and 114%. The nuclei count, normalised [1, 15] was 97.6% and 128% and 112%, the nuclei count, normalised [1, 16] was 109% and 132% and 118% and the nuclei count, normalised [1, 7] was 124%. For the same molecule, the nuclei count, normalised [1, 17] was 99.9% and 124% and 117%, the p53-positive nuclei, normalised [2, 18] was 0.233% (inactive) and -0.29% (inactive) and -0.79% (inactive) and the p53-positive nuclei, normalised [2, 19] was -0.238% (inactive) and -0.0882% (inactive) and -0.721% (inactive). For the same molecule, the p53-positive nuclei, normalised [2, 20] was 3.93% (inactive) and 0.629% (inactive) and -0.825% (inactive), the p53-positive nuclei, normalised [2, 8] was 7.2% (inactive) and the p53-positive nuclei, normalised [2, 21] was 26.8% (active) and 8.08% (inactive) and -0.599% (inactive). The p53-positive nuclei, normalised [2, 22] was 0.0692% and 0.858% and -0.21%, the p53-positive nuclei, normalised [2, 23] was 0.159% and 1.07% and -0.0728% and the p53-positive nuclei, normalised [2, 24] was 12.9% and 4.45% and -0.21%. The p53-positive nuclei, normalised [2, 9] was 15.6% and the p53-positive nuclei, normalised [2, 25] was 54.1% and 21.9% and 0.0629%.

In the case of Cc1sc2c(c1C)C(c1ccc(Cl)cc1)=NC(CC(N)=O)c1nnc(C)n1-2 (configuration not stated), the nuclei count, normalised ([1]; measured here: cell number at 24 h, Library stock concentration: 46 uM) is reported as 103%, the nuclei count, normalised ([1]; measured here: cell number at 24 h, Library stock concentration: 278 uM) is reported as 99.7% and the nuclei count, normalised ([1]; measured here: cell number at 24 h, Library stock concentration: 1.67 mM) is reported as 85.4%. It also gave a nuclei count, normalised [1, 6] of 123%, a nuclei count, normalised [1, 13] of 90.1% and a nuclei count, normalised ([1]; measured here: cell number at 48 h, Library stock concentration: 46 uM) of 106%. It also gave a nuclei count, normalised ([1]; measured here: cell number at 48 h, Library stock concentration: 278 uM) of 102%, a nuclei count, normalised ([1]; measured here: cell number at 48 h, Library stock concentration: 1.67 mM) of 87.7% and a nuclei count, normalised [1, 7] of 122%. For the same molecule, the nuclei count, normalised [1, 17] was 84.3%, the p53-positive nuclei, normalised ([2]; Library stock concentration: 46 uM) was -0.111% (inactive) and the p53-positive nuclei, normalised ([2]; Library stock concentration: 278 uM) was 0.158% (inactive). The p53-positive nuclei, normalised ([2]; Library stock concentration: 1.67 mM) was 12.8% (inactive), the p53-positive nuclei, normalised [2, 8] was 3.31% (inactive) and the p53-positive nuclei, normalised [2, 21] was 25.8% (inactive). For the same molecule, the p53-positive nuclei, normalised ([2]; measured here: p53 positive nuclei at 24 h, Library stock concentration: 46 uM) was -0.0163%, the p53-positive nuclei, normalised ([2]; measured here: p53 positive nuclei at 24 h, Library stock concentration: 278 uM) was 0.11% and the p53-positive nuclei, normalised ([2]; measured here: p53 positive nuclei at 24 h, Library stock concentration: 1.67 mM) was 27%. For the same molecule, the p53-positive nuclei, normalised [2, 9] was 12.7% and the p53-positive nuclei, normalised [2, 25] was 46.3%.

With CCCCC/C=C\C/C=C\C/C=C\C/C=C\CCCC(=O)N[C@@H](CO)C(=O)O the nuclei count, normalised [1, 3] was 108%, the nuclei count, normalised [1, 4] was 107% and the p53-positive nuclei, normalised ([2]; concentration not given here) was 0.0364% (inactive). For the same molecule, the p53-positive nuclei, normalised [2, 5] was -0.0848%.

In the case of C=C(C)[C@@H]1CCC(C)=C[C@H]1c1c(OC)cc(CCCCC)cc1OC, the nuclei count, normalised [1, 3] is reported as 107%, the nuclei count, normalised [1, 4] is reported as 109% and the p53-positive nuclei, normalised ([2]; concentration not given here) is reported as 0.00281% (inactive). For the same molecule, the p53-positive nuclei, normalised [2, 5] was -0.021%.

With CCCCC/C=C\C/C=C\C/C=C\C/C=C\CCCC(=O)NC1CC1 the nuclei count, normalised [1, 3] was 110%, the nuclei count, normalised [1, 4] was 110% and the p53-positive nuclei, normalised ([2]; concentration not given here) was -0.0789% (inactive). For the same molecule, the p53-positive nuclei, normalised [2, 5] was -0.0843%.
